# Calls of active or inactive are those of the source.
# Legend:
# [1] = system: XIP peptide (Xip251-270) binding; test: small-molecule binders of XIP peptide, primary screen, biochemical, small-molecule microarray, fluorescence 635/667 nm, 0.1 µg/mL protein (AID 1182); settings: fluorescent protein binding, 635 nm, higher = more signal, called active from +8 up or from −8 down
# XIP peptide (Xip251-270) = test: small-molecule binders of XIP peptide, primary screen, biochemical, small-molecule microarray, fluorescence 635/667 nm, 0.5 µg/mL protein (AID 1183); settings: small-molecule microarray binding, fluorescence 635 nm; higher = more signal
# [2] = Plasmodium falciparum growth inhibition, primary screen, strain 3D7, DAPI fluorescence, 100 nL (AID 1184);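 also: parasites grown inside human red blood cells in medium with human serum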; settings: P. falciparum 3D7 growth, 3 d, higher = more signal
# [3] = target: Homeobox protein Hox-A13 (Mus musculus) (UniProt Q62424); test: inhibitors of HoxA13-DNA binding, primary screen, biochemical, fluorescence polarization, labeled oligonucleotide (AID 1185); settings: 15 min, higher = more signal, called active from +8 up or from −8 down
# Chain of Homeobox protein Hox-A13 (Mus musculus) (Q62424 whole entry, looked up): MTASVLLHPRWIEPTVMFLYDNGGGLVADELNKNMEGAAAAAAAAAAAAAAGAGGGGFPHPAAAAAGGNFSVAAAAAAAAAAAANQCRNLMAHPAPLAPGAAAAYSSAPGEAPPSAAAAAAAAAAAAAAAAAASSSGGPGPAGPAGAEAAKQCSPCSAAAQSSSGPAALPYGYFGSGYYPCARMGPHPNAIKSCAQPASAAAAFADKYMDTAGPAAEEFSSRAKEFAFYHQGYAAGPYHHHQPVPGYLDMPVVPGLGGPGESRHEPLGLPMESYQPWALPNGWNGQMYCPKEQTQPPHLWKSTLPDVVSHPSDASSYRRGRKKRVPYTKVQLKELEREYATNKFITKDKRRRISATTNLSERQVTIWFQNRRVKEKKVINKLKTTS
Structure (SMILES),composite z-score [1],composite z-score (XIP peptide (Xip251-270)),z-score [2],z-score [3]
O=C1[C@H]2[C@H]3[C@H](O)[C@H](O)CC(=NOCc4ccccc4)[C@@H]3CC[C@H]2C(=O)N1C[C@@H]1CCCO1,-0.308 (inactive),0.625,-0.0671,-1.49 (inactive)
CO[C@H]1COC(=O)CC=C[C@@H](C)[C@H](OC)COC(=O)CCC[C@@H]1C,-0.283 (inactive),-0.15,0.0095,-0.51 (inactive)
C#CCCCON=C1C[C@@H](O)[C@@H](O)[C@@H]2[C@@H]3C(=O)N(CCC(=O)OCC)C(=O)[C@@H]3CC[C@H]12,0.768 (inactive),0.493,-0.206,1.24 (inactive)
CCOC(=O)[C@H](Cc1ccccc1)NC(=O)CCC1CC(OC(=O)NCCc2ccc(F)cc2)CC2(CCCC(COC(=O)NCCc3ccccc3OC)O2)O1 (stereo not given in full),-0.157 (inactive),0.525,-1.94,-2.27 (inactive)
CO[C@H]1COC(=O)CC=C[C@H](C)COC(=O)[C@@H](C)NC(=O)CC=C[C@@H]1C,0.0921 (inactive),0.424,-1.19,-1.07 (inactive)
C[C@H]1Cc2c(COc3ccccc3)nc3c(c2CO1)CN(CCOc1ccccc1)CC3,-0.279 (inactive),0.692,0.668,-5.49 (inactive)
COC(=O)CC=C[C@@H](C)[C@@H](C=NO[C@H](C)c1cn([C@H](CO)Cc2ccccc2)nn1)OC,0.312 (inactive),0.367,-0.866,-1.89 (inactive)
CCOC(=O)NN=C1C[C@@H](O)[C@@H](O)[C@@H]2[C@@H]3C(=O)N([C@@H](C)c4ccccc4)C(=O)[C@@H]3CC[C@@H]12,-0.235 (inactive),0.519,0.156,-1.84 (inactive)
CC(C)=CCCC(C)=CCON=C1C[C@@H](O)[C@@H](O)[C@@H]2[C@@H]3C(=O)N(Cc4ccccc4)C(=O)[C@@H]3CC[C@H]12,-0.0515 (inactive),0.419,-0.869,-4.91 (inactive)
CCCNC(=O)OC[C@H]1O[C@H](CCON=C(C)CCN2CCc3nc(CC)c(CC)cc3C2)C=C[C@@H]1Oc1ccc(OC)cc1,-0.339 (inactive),0.27,-2.17,-5.98 (inactive)
Cc1ccc(S(=O)(=O)N[C@@H]2COC(=O)[C@@H](C)COC(=O)CC=C[C@H]2C)cc1,-0.21 (inactive),0.038,0.393,-0.0483 (inactive)
O=C1[C@H]2[C@H]3[C@H](O)[C@H](O)CC(=NOCc4ccccc4)[C@@H]3CC[C@H]2C(=O)N1c1ccc(F)cc1F,-0.228 (inactive),0.0159,-0.545,0.941 (inactive)
CC[C@@H](c1ccccc1)n1c(=O)n2n(c1=O)[C@H]1[C@H](O)[C@@H]3O[C@@H]3C(=NOC[C@@H](O)COCc3ccco3)[C@H]1CC2,-0.0593 (inactive),-0.268,-0.949,-3.57 (inactive)
CC(C)=CCCC(C)=CCON=C1C[C@@H](O)[C@@H](O)[C@@H]2[C@@H]3C(=O)N(c4ccc(F)cc4F)C(=O)[C@@H]3CC[C@@H]12,-0.0619 (inactive),0.542,-1.59,-4.62 (inactive)
CCN1C(=O)[C@H]2[C@H]3[C@H](O)[C@H](O)CC(=O)[C@@H]3CC[C@H]2C1=O,0.221 (inactive),0.488,1.51,0.202 (inactive)
COc1cccc([C@H]2Oc3ccc(OC)cc3C(=NOC(C)CN3CCCCc4nc(C)c(C)cc43)[C@@H]2O)c1 (stereo not given in full),1.06 (inactive),0.195,0.25,-4.68 (inactive)
O=C1C[C@@H](O)[C@@H](O)[C@@H]2[C@@H]3C(=O)N(C[C@@H]4CCCO4)C(=O)[C@@H]3CC[C@H]12,0.195 (inactive),0.156,0.116,0.195 (inactive)
CC(CCC(=O)OC[C@H]1O[C@H](C#Cc2ccccc2)C=C[C@@H]1Oc1ccc(C)cc1)=NO[C@H](C)c1cn([C@H](CO)Cc2ccccc2)nn1,0.157 (inactive),0.662,-0.563,-2.88 (inactive)
CC(=O)OC[C@H]1O[C@H](C#Cc2ccccc2)C=C[C@@H]1OC(C)=O,-0.794 (inactive),0.823,0.0037,-3 (inactive)
COc1cccc([C@H]2Oc3ccc(OC)cc3C(=NO[C@H](C)c3cn([C@H](CO)Cc4ccccc4)nn3)[C@@H]2O)c1,-0.0592 (inactive),0.733,0.24,-6.29 (inactive)

# Source: PubChem BioAssay
